The values below come from PubChem BioAssay.

Structures are written as SMILES. Entries with a potency or affinity are not part of this list. Active and inactive are the calls of the source.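 How the source made its calls, unless noted: active means fitted half-maximal concentration within the tested range, moderate curve steepness, significant signal drop, and little compound fluorescence or bead-linkage interference; inactive means the rest.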

The target of the first assay is Cell division control protein 42 homolog (Homo sapiens) (UniProt P60953). Nature of the assay: activated mutant Cdc42 GTP-binding inhibitors, dose response, biochemical, multiplex bead flow cytometry, Bodipy-FL-GTP (AID 1333;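 active means fitted half-maximal concentration within the tested dose range, moderate curve steepness, a statistically real signal drop, and little compound fluorescence or tag-binding interference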). Conditions: bead-based flow cytometry; series mostly up to 100 µM; GTP binding signal, percent: at the top concentration.
Cell division control protein 42 homolog (Homo sapiens), sequence (P60953 whole entry, looked up): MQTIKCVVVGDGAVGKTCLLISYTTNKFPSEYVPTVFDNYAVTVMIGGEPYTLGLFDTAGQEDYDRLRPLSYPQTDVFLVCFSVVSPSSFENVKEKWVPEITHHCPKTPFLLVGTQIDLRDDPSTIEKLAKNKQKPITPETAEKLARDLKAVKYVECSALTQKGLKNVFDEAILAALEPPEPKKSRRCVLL
Regarding `CC(C)N(C)NC(=S)Nc1ccccc1`, the “GTP binding signal, percent” value was 35.8% (inactive).

With `C=CC#CC[N+]1(CC#Cc2ccccc2)CCOCC1`, the “GTP binding signal, percent” value was 51.5% (inactive).

Take `CC1=C(C(=O)Nc2ccccc2)C(c2ccc(Cl)cc2)n2c(s/c(=C/c3cccc(OCC(=O)O)c3)c2=O)=N1` (stereo unspecified): the “GTP binding signal, percent” value is 35.1% (inactive).

In the case of `CCOC(=O)c1c(-c2ccccc2)csc1NC(=O)/C(C#N)=C/c1ccc(O)c(OC)c1`, the “GTP binding signal, percent” value is 67.6% (inactive).

On to `COc1ccc(/C=N/Nc2ncnc3sc4c(c23)CCCC4)cc1O`, for which the “GTP binding signal, percent” value was 23.8% (inactive).

As to `Cc1ccc(C)c(OCc2ccc(C(=O)O)o2)c1`, the “GTP binding signal, percent” value is 52.5% (inactive).

As to `CCCCNC(=O)c1cc([N+](=O)[O-])[nH]n1`, the “GTP binding signal, percent” value was 35.7% (inactive).

Take `Cc1ccc(Nc2n[nH]c(C)c2[N+](=O)[O-])c(C)c1`: the “GTP binding signal, percent” value was 32.3% (inactive).

On to `O=c1c2ccccc2nc2c3ccccc3c(Cl)nn12`, for which the “GTP binding signal, percent” value was 52.5% (inactive).

As for `O=C(O)/C=C/C(=O)Nc1cccnc1`, the “GTP binding signal, percent” value was 38.1% (inactive).

In the case of `COc1ccc(/C=C2\SC(=S)N(CCCC(=O)NNC(=O)c3ccccc3O)C2=O)cc1`, the “GTP binding signal, percent” value is 53.4% (inactive).

Turning to `CCC/C(O)=C1\C(=O)CC(C)(C)CC1=Nc1ccccc1OC`, the “GTP binding signal, percent” value is 57.8% (inactive).

Consider `CC(=O)NC1CC2CCCC(C1)N2C(=O)Nc1ccc(Cl)c(C(F)(F)F)c1` (stereo unspecified), for which the “GTP binding signal, percent” value is 47.7% (inactive).

In the case of `CCCCn1c(O)c(N=NC(=O)c2ccccc2NS(=O)(=O)c2cccs2)c2ccccc21`, the “GTP binding signal, percent” value was 81.1% (inactive).

Consider `Cc1c(C(=O)N2CCc3ccccc3C2)oc2ccc(S(=O)(=O)N3CCCCCC3)cc12`, for which the “GTP binding signal, percent” value was 33.6% (inactive).

On to `COc1cc2[nH]c(=S)nc(Nc3ccc(NC(C)=O)cc3)c2cc1OC`, for which the “GTP binding signal, percent” value is 36.6% (inactive).

For the molecule `O=C(CSc1nnc2c(n1)[nH]c1ccccc12)Nc1ccc(S(=O)(=O)Nc2ncccn2)cc1`, the “GTP binding signal, percent” value was 34.4% (inactive).

`CCCN1C(=O)/C(=C\C=C2/Sc3ccccc3N2CC)SC1=S`: the “GTP binding signal, percent” value was 50.6% (inactive).

`C=CCn1c(COc2ccc(F)cc2)nnc1SCC(=O)c1c[nH]c2c(CC)cccc12`: the “GTP binding signal, percent” value is 34.7% (inactive).

With `O=C(CSc1ccc2nnc(-c3ccccn3)n2n1)Nc1ccc2c(c1)OCO2`, the “GTP binding signal, percent” value is 27.4% (inactive).

For the molecule `COc1ccccc1C(=O)Nc1nc(-c2ccc3c(c2)OCCO3)cs1`, the “GTP binding signal, percent” value was 38.4% (inactive).

In the case of `COc1ccc(O)c(-c2cc(C(F)(F)C(F)F)nc(-c3ccccc3)n2)c1`, the “GTP binding signal, percent” value was 47.8% (inactive).

For a further assay the target is unchanged. The assay can be described thus: wildtype Cdc42 GTP-binding inhibitors, dose response, biochemical, multiplex bead flow cytometry, Bodipy-FL-GTP (AID 1334). Conditions: bead-based flow cytometry, Bodipy-FL-GTP binding to GST-Cdc42; at 100 µM (top of the series) unless noted.
Take `O=C(O)c1c(C(F)(F)F)ccnc1SCc1ccccc1`: the fluorescence, percent of control (lower = inhibition) amounted to 62%.

`Cc1cc(C)n2nc(C(=O)N3CCCC(CNS(=O)(=O)c4cccs4)C3)cc2n1` (stereo unspecified): the fluorescence, percent of control (lower = inhibition) was 37.1%.

In the case of `CCC(C)C(=O)Nc1ccc(OC)cc1OC` (stereo unspecified), the fluorescence, percent of control (lower = inhibition) was found to be 92.4%.

Regarding `Cc1ccc(-n2nc3c(SCCN4CCOCC4)nnc(C)c3c2C)cc1`, the fluorescence, percent of control (lower = inhibition) is 49%.

With `CCCCCn1nc(C(=O)OCC(=O)c2c(N)n(C)c(=O)n(C)c2=O)c2ccccc2c1=O`, the fluorescence, percent of control (lower = inhibition) was found to be 34%.

Consider `COCCCNc1nc(=S)[nH]c2cc(OC)c(OC)cc12`, for which the fluorescence, percent of control (lower = inhibition) turned out to be 32.5%.

Take `COc1ccccc1Oc1ccccc1C(=O)O`: the fluorescence, percent of control (lower = inhibition) was 100%.

For the molecule `Cc1nn(CCc2nn[nH]n2)c2nc(-c3ccc(C4CCCCC4)cc3)cc(C(F)(F)F)c12`, the fluorescence, percent of control (lower = inhibition) came to 22.1%.

With `O=c1c2ccc([N+](=O)[O-])cc2ncn1CCOc1ccccc1`, the fluorescence, percent of control (lower = inhibition) is 48.1%.

For `CSc1nnc(-c2cc(Br)ccc2N=Cc2c(C)[nH]n(-c3ccccc3)c2=O)c(=O)[nH]1`, the fluorescence, percent of control (lower = inhibition) was found to be 24.2%.

Consider `Cc1ccc(N=Nc2c(N)[nH]n3c(=O)cc(C)nc23)cc1`, for which the fluorescence, percent of control (lower = inhibition) was found to be 48.4%.

Consider `O=C(N/N=C/c1c(O)n(Cc2ccccc2)c(=O)c2ccccc12)c1cccnc1`, for which the fluorescence, percent of control (lower = inhibition) is 18.5%.

`CCn1cc(C(=O)OCC(=O)c2cc(C)n(-c3cccc(C(F)(F)F)c3)c2C)c(=O)c2ccc(C)nc21`: the fluorescence, percent of control (lower = inhibition) is 37.1%.

Take `Cc1sc2ncnc(N/N=C/c3ccc(O)cc3)c2c1C`: the fluorescence, percent of control (lower = inhibition) came to 27.2%.

On to `O=c1[nH]c2ccc(S(=O)(=O)NCc3ccccc3)cc2[nH]1`, for which the fluorescence, percent of control (lower = inhibition) turned out to be 38.1%.

Consider `CCc1ccc(Cn2nnc(C(=O)O)c2C(=O)O)cc1`, for which the fluorescence, percent of control (lower = inhibition) turned out to be 58.5%.

As to `Cc1cc(NS(=O)(=O)c2ccc(NC(=O)c3cc4c(=O)n5ccccc5nc4s3)cc2)nc(C)n1`, the fluorescence, percent of control (lower = inhibition) was found to be 31.9%.

As to `CC(C)N(C)NC(=S)Nc1ccccc1`, the fluorescence, percent of control (lower = inhibition) worked out at 53.9%.

For the molecule `C=CC#CC[N+]1(CC#Cc2ccccc2)CCOCC1`, the fluorescence, percent of control (lower = inhibition) is 97.9%.

In the case of `CC1=C(C(=O)Nc2ccccc2)C(c2ccc(Cl)cc2)n2c(s/c(=C/c3cccc(OCC(=O)O)c3)c2=O)=N1` (stereo unspecified), the fluorescence, percent of control (lower = inhibition) was 26.5%.

Take `CCOC(=O)c1c(-c2ccccc2)csc1NC(=O)/C(C#N)=C/c1ccc(O)c(OC)c1`: the fluorescence, percent of control (lower = inhibition) stood at 79.7%.

`COc1ccc(/C=N/Nc2ncnc3sc4c(c23)CCCC4)cc1O`: the fluorescence, percent of control (lower = inhibition) was determined as 30.6%.

For `Cc1ccc(C)c(OCc2ccc(C(=O)O)o2)c1`, the fluorescence, percent of control (lower = inhibition) came to 63.2%.

As to `CCCCNC(=O)c1cc([N+](=O)[O-])[nH]n1`, the fluorescence, percent of control (lower = inhibition) came to 56.1%.

Consider `Cc1ccc(Nc2n[nH]c(C)c2[N+](=O)[O-])c(C)c1`, for which the fluorescence, percent of control (lower = inhibition) amounted to 52.6%.

On to `O=c1c2ccccc2nc2c3ccccc3c(Cl)nn12`, for which the fluorescence, percent of control (lower = inhibition) was 36.6%.

As for `O=C(O)/C=C/C(=O)Nc1cccnc1`, the fluorescence, percent of control (lower = inhibition) is 50.8%.

`COc1ccc(/C=C2\SC(=S)N(CCCC(=O)NNC(=O)c3ccccc3O)C2=O)cc1`: the fluorescence, percent of control (lower = inhibition) was 32.8%.

Take `CCC/C(O)=C1\C(=O)CC(C)(C)CC1=Nc1ccccc1OC`: the fluorescence, percent of control (lower = inhibition) is 41.5%.

For the molecule `CC(=O)NC1CC2CCCC(C1)N2C(=O)Nc1ccc(Cl)c(C(F)(F)F)c1` (stereo unspecified), the fluorescence, percent of control (lower = inhibition) turned out to be 91.1%.

Regarding `CCCCn1c(O)c(N=NC(=O)c2ccccc2NS(=O)(=O)c2cccs2)c2ccccc21`, the fluorescence, percent of control (lower = inhibition) amounted to 37.3%.

With `Cc1c(C(=O)N2CCc3ccccc3C2)oc2ccc(S(=O)(=O)N3CCCCCC3)cc12`, the fluorescence, percent of control (lower = inhibition) was 56.2%.

Regarding `COc1cc2[nH]c(=S)nc(Nc3ccc(NC(C)=O)cc3)c2cc1OC`, the fluorescence, percent of control (lower = inhibition) stood at 23.4%.

With `O=C(CSc1nnc2c(n1)[nH]c1ccccc12)Nc1ccc(S(=O)(=O)Nc2ncccn2)cc1`, the fluorescence, percent of control (lower = inhibition) is 33.3%.

On to `CCCN1C(=O)/C(=C\C=C2/Sc3ccccc3N2CC)SC1=S`, for which the fluorescence, percent of control (lower = inhibition) is 34.7%.

Regarding `C=CCn1c(COc2ccc(F)cc2)nnc1SCC(=O)c1c[nH]c2c(CC)cccc12`, the fluorescence, percent of control (lower = inhibition) was determined as 50.5%.

`O=C(CSc1ccc2nnc(-c3ccccn3)n2n1)Nc1ccc2c(c1)OCO2`: the fluorescence, percent of control (lower = inhibition) was found to be 39.5%.

Turning to `COc1ccccc1C(=O)Nc1nc(-c2ccc3c(c2)OCCO3)cs1`, the fluorescence, percent of control (lower = inhibition) was 28.6%.

Take `COc1ccc(O)c(-c2cc(C(F)(F)C(F)F)nc(-c3ccccc3)n2)c1`: the fluorescence, percent of control (lower = inhibition) was determined as 106%.
